For assay [1], the target named is human Ephrin type-A Receptor 2 (EphA2), EPHA2 (gene 1969) (UniProt P29317). Description: NVS_ENZ_hEphA2: NovaScreen (NVS) Enzymatic Assay for human Ephrin type-A Receptor 2 (EphA2) (AID 2283155). In outline: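 Enzyme activity of recombinant EphA2 read by fluorescence after mobility-shift separation, 1 h after dosing. Chemicals first tested at 25 uM (duplicate); those passing threshold run as concentration series, top 50 uM, single replicate, relative to DMSO.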

The target in a further assay is PPP2CA (gene 5515) (UniProt P67775). Nature of the assay: NVS_ENZ_hPPP2CA: NovaScreen (NVS) Enzymatic Assay for human Protein Phosphatase 2 Aatalytic subunit Alpha (PPP2CA) (AID 2283199). The method, boiled down: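 Cell-free phosphatase activity: fluorescent substrate turnover by recombinant human enzyme, resolved by mobility shift at 1.33 h. Compounds passing the 25 uM duplicate primary screen were rerun in singleton series with a 50 uM top concentration.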
PPP2CA (gene 5515), sequence (P67775 whole entry, looked up): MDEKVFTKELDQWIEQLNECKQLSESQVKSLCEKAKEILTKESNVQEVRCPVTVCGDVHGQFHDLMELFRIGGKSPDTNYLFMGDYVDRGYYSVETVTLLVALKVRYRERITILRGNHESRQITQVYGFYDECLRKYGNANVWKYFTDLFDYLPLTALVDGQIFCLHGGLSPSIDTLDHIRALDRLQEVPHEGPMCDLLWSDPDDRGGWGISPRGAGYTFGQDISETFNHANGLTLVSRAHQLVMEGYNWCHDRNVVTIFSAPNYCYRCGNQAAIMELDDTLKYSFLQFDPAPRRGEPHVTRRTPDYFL

In assay [2] the target is rat Corticotropin Releasing Factor Receptor (CRF), Crhr1 (gene 58959) (UniProt P35353). Nature of the assay: NVS_GPCR_rCRF: NovaScreen (NVS) G Protein-Coupled Receptor Assay for rat Corticotropin Releasing Factor Receptor (CRF) (AID 2283300). In outline:
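Single-concentration (25 uM, duplicate) radioligand binding on rat cortical membrane preparations, counted by scintillation after 2 h. Activity scored as signal loss relative to DMSO negative control.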

For assay [3], the target named is Voltage-dependent N-type calcium channel subunit alpha-1B (Rattus norvegicus) (UniProt Q02294). Nature of the assay: NVS_IC_rCaChN: NovaScreen (NVS) Ion Channel Assay for rat Calcium Channel, Type N (CaChN) (AID 2283317).
In assay [4] the target is human Aurora Kinase A - serine/threonine-protein Kinase 6 (AurA), AURKA (gene 6790) (UniProt O14965). Description: NVS_ENZ_hAurA: NovaScreen (NVS) Enzymatic Assay for human Aurora Kinase A - serine/threonine-protein Kinase 6 (AurA) (AID 2283142). In outline:
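Recombinant human AurA activity read by fluorescence after mobility-shift separation of product from substrate; 1 hour incubation. Chemicals first run in duplicate at 25 uM, then concentration series to 50 uM if over threshold; fitted relative to DMSO.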

Assay [5] deals with human Caspase 2 (CASP2), CASP2 (gene 835) (UniProt P42575). Nature of the assay: NVS_ENZ_hCASP2: NovaScreen (NVS) Enzymatic Assay for human Caspase 2 (CASP2) (AID 2283135). The method, boiled down: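 Single-point duplicate testing at 25 uM preceded concentration series topping at 50 uM. Activity of the recombinant E. coli-derived protease was followed by fluorescent substrate cleavage 1 h post-dosing, relative to DMSO.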
human Caspase 2 (CASP2), CASP2 (gene 835), sequence (P42575 whole entry, looked up): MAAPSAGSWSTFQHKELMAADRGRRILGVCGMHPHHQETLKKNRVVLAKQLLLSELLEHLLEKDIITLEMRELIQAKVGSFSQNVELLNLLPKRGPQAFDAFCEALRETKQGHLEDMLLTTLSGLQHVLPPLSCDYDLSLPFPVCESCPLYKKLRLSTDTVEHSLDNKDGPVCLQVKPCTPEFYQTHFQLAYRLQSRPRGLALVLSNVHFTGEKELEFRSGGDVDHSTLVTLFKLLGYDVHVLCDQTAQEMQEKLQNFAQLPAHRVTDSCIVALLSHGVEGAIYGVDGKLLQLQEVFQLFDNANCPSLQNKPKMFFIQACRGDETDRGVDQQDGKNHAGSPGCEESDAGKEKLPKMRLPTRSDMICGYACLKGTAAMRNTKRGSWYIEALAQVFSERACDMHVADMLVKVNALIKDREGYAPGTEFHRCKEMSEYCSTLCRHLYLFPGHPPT

Assay [6] concerns the target human p21 Activated Kinase 4 (PAK4), PAK4 (gene 10298) (UniProt O96013). Nature of the assay: NVS_ENZ_hPAK4: NovaScreen (NVS) Enzymatic Assay for human p21 Activated Kinase 4 (PAK4) (AID 2283189). In outline: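 Extracted PAK4 enzyme activity read by fluorescence with mobility-shift separation 1 h after chemical addition. Duplicate single-concentration screen at 25 uM, DMSO as negative control.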

In assay [7] the target is human Protein Tyrosine Phosphatase Receptor Type C (PTPRC), PTPRC (gene 5788) (UniProt P08575). Description: NVS_ENZ_hPTPRC: NovaScreen (NVS) Enzymatic Assay for human Protein Tyrosine Phosphatase Receptor Type C (PTPRC) (AID 2283212). In outline:
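Absorbance-based phosphatase activity of human PTPRC protein extracted from yeast was measured 1 h post-dosing. Compounds first tested at 25 uM in duplicate, then those passing threshold in singleton concentration series to 50 uM.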

Assay [8] has as its system rat Monoamine Oxidase, MAO-A, Peripheral (MAOAP), gene 29253. Description: NVS_ENZ_rMAOAP: NovaScreen (NVS) Enzymatic Assay for rat Monoamine Oxidase, MAO-A, Peripheral (MAOAP) (AID 2283237). In outline:
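Scintillation counting tracked MAO-A activity in a cell-free rat liver mitochondrial membrane prep, read 1.17 hours after compound addition. Single-point duplicate testing at 25 uM preceded concentration-response follow-up; activity was fitted relative to DMSO.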

The target in assay [9] is Norway rat Vesicular Monoamine Transporter (VMAT2), neurotransmitter transporter, Slc18a2 (gene 25549) (UniProt Q01827). Nature of the assay: NVS_TR_rVMAT2: NovaScreen (NVS) Transporter Assay for Norway rat Vesicular Monoamine Transporter (VMAT2), neurotransmitter transporter (AID 2283376).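 Further: actives lower the bound radioligand signal below the DMSO level.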 In outline: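 Binding endpoint from rat forebrain tissue, cell-free; 1 h incubation; filtered radioligand counted; 25 uM duplicate primary then dose series; DMSO negative control.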

Assay [10] relates to rat Monoamine Oxidase, MAO-A, Central (MAOAC), gene 29253. Nature of the assay: NVS_ENZ_rMAOAC: NovaScreen (NVS) Enzymatic Assay for rat Monoamine Oxidase, MAO-A, Central (MAOAC) (AID 2283243).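 Further: potency refers to inhibition seen as signal drop below DMSO baseline.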 In outline: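 Scintillation read-out of MAO-A activity in rat brain lysate, 1.5 h post-dosing. Primary single-concentration screen: 25 uM, duplicate; actives re-tested in concentration series. DMSO = negative control/baseline.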

The nature of assay [11]: CCTE_Harrill_HTTr_Apoptosis_PRF_DMEM_12hr: (Pilot) CCTE's 12-hour Apoptosis Assessment for the High-Throughput Transcriptomics (HTTr) Platform, in MCF-7 cells cultured in phenol red-free DMEM + 10% charcoal-stripped fetal bovine serum, Harrill Lab (AID 2283985; active means hit-call score of the fitted dose curve at least 0.9, where 1 is the maximum; inactive means score below 0.9). The method, boiled down:
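Caspase-3/7 activity by CellEvent Green high content imaging after 12 h compound exposure (eight concentrations) in MCF-7 grown in phenol red-free DMEM plus 10% charcoal-stripped serum; DMSO as baseline.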

Assay [12] has as its target rat Monoamine Oxidase, MAO-B, Central (MAOBC), Maob (gene 25750) (UniProt P19643). Nature of the assay: NVS_ENZ_rMAOBC: NovaScreen (NVS) Enzymatic Assay for rat Monoamine Oxidase, MAO-B, Central (MAOBC) (AID 2283238). The method, boiled down: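 Here MAO-B activity in rat brain preparations is quantified radiometrically, counts taken at 1.17 hours. Concentration-response runs reach 50 uM, with plate controls, and values are fitted as loss of signal from the DMSO baseline.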

For assay [13], the target named is rat Neurotensin Receptor (NTS), Ntsr1 (gene 366274) (UniProt P20789). Nature of the assay: NVS_GPCR_rNTS: NovaScreen (NVS) G Protein-Coupled Receptor Assay for rat Neurotensin Receptor (NTS) (AID 2283308). The method, boiled down: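 Single-point duplicates at 25 uM, then concentration series to 50 uM max for hits, measured radioligand displacement on rat forebrain membrane preparations. Bound label counted by filtration scintillation at 1 h; signal loss relative to DMSO fitted.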

Assay [14] deals with human Fibroblast Growth Factor Receptor 1 (FGFR1), FGFR1 (gene 2260) (UniProt P11362). Nature of the assay: NVS_ENZ_hFGFR1: NovaScreen (NVS) Enzymatic Assay for human Fibroblast Growth Factor Receptor 1 (FGFR1) (AID 2283159). The method, boiled down:
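Cell-free recombinant kinase with fluorescent substrate, product separated by electrophoretic mobility shift; read 1 hour after dosing, loss of signal relative to DMSO. Initial screen in duplicate at 25 uM, actives followed in concentration series.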

In assay [15] the target is human Matrix Metalloproteinase-1 (MMP1), MMP1 (gene 4312) (UniProt P03956). Nature of the assay: NVS_ENZ_hMMP1: NovaScreen (NVS) Enzymatic Assay for human Matrix Metalloproteinase-1 (MMP1) (AID 2283181). The method, boiled down:
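Cell-free fluorescent substrate assay of human MMP1, read after 1 h. A single 25 uM duplicate screen was followed by concentration series to a maximum of 50 uM for actives meeting threshold; inhibition analysed against DMSO baseline.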

Assay [16] has as its target human Tyrosine Protein Kinase Receptor Tie-2 (Tie2), TEK (gene 7010) (UniProt Q02763). Nature of the assay: NVS_ENZ_hTie2: NovaScreen (NVS) Enzymatic Assay for human Tyrosine Protein Kinase Receptor Tie-2 (Tie2) (AID 2283225). In outline: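 Substrate and product were separated by mobility shift and detected by fluorescence after a 1-hour reaction with recombinant Tie2. Chemicals passing a 25 uM single-point screen were titrated to a maximum of 50 uM. Results were normalized to DMSO baseline.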

The target of assay [17] is human Mitogen-Activated Protein Kinase 1 (MAPK 1), MAPK1 (gene 5594) (UniProt P28482). Description: NVS_ENZ_hMAPK1: NovaScreen (NVS) Enzymatic Assay for human Mitogen-Activated Protein Kinase 1 (MAPK 1) (AID 2283175). In outline:
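Cell-free recombinant human MAPK1 enzymatic assay, fluorescence/electrophoretic mobility shift read at 1 h; loss of signal vs DMSO. Primary screen in duplicate at 25 uM; actives (e.g. ≥30% inhibition) run as concentration-response up to 50 uM.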

Assay [18] concerns the target human MET Proto-Oncogene, Receptor Tyrosine Kinase (MET), MET (gene 4233) (UniProt P08581). Nature of the assay: NVS_ENZ_hMet: NovaScreen (NVS) Enzymatic Assay for human MET Proto-Oncogene, Receptor Tyrosine Kinase (MET) (AID 2283180). The method, boiled down:
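Hits from a 25 uM duplicate screen were retested in concentration series up to 50 uM. Enzyme activity was measured by fluorescence after electrophoretic separation of product from substrate, 1 h after compound addition, relative to DMSO.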

The target in assay [19] is human Phosphatase and Tensin Homolog (PTEN), PTEN (gene 5728) (UniProt P60484). Nature of the assay: NVS_ENZ_hPTEN: NovaScreen (NVS) Enzymatic Assay for human Phosphatase and Tensin Homolog (PTEN) (AID 2283203). The method, boiled down:
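Loss of fluorescent product signal after mobility-shift separation reports PTEN activity, recombinant human enzyme, 1 h after compound addition. Single 25 uM duplicate screen, then concentration-response on actives; DMSO baseline.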

The target of assay [20] is human Ephrin type-B Receptor 2 (EphB2), EPHB2 (gene 2048) (UniProt P29323). Nature of the assay: NVS_ENZ_hEphB2: NovaScreen (NVS) Enzymatic Assay for human Ephrin type-B Receptor 2 (EphB2) (AID 2283156). The method, boiled down:
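Compounds were first tested in duplicate at 25 uM, with hits rerun singly in concentration series up to 50 uM. Enzyme activity on fluorescent substrate was read at 1 h by mobility-shift separation, scored as signal loss relative to DMSO.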

Assay [21] can be described thus: ATG_M_32_XSP2: Attagene TRANS-FACTORIAL Multi-Species (XSP2) HepG2 Assay for M19 Transcription Factor (Internal Marker) (AID 2283826). The method, boiled down: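 Total RNA is taken from compound-treated HepG2 cells after 24 h and reverse-transcribed; reporter cDNA is PCR-amplified, end-labelled with 6-FAM, digested with HpaI for 2h at 37 C and sized by capillary electrophoresis. Activity is fitted in the positive direction against DMSO.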

Results filed as inconclusive are left out. Activity calls are given as the source filed them. How the source made its calls, unless noted: active means hit-call score of the fitted dose curve at least 0.9, where 1 is the maximum; inconclusive means response in the unintended direction; inactive means score below 0.9.

human Ephrin type-A Receptor 2 (EphA2), EPHA2 (gene 1969), sequence (P29317 whole entry, looked up): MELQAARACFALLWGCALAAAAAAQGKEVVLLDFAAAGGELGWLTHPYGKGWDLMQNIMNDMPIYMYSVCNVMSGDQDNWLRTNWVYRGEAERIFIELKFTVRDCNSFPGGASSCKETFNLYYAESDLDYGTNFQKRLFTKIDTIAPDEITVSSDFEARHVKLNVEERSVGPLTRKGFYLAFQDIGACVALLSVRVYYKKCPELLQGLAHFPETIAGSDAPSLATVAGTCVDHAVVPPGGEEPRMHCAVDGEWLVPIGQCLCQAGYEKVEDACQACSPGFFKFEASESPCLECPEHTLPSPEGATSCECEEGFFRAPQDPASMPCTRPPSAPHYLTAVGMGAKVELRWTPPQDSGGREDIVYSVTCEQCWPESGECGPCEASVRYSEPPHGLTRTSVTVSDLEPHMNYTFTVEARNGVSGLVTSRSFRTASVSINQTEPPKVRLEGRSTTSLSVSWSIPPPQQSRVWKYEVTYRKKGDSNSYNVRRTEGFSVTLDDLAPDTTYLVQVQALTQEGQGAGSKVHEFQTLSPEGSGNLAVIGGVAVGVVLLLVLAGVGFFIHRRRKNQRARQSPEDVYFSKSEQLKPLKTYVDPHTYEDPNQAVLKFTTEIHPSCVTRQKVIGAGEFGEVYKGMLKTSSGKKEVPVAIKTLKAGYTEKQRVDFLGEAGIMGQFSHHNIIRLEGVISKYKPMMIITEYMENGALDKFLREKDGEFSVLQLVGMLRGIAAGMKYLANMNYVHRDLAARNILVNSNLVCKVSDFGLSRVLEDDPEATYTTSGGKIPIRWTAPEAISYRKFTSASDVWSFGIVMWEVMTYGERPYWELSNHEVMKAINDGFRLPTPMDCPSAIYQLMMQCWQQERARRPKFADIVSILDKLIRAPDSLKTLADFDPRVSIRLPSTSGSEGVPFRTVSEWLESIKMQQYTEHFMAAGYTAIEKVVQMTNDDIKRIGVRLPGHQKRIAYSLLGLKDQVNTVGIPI
human p21 Activated Kinase 4 (PAK4), PAK4 (gene 10298), sequence (O96013 whole entry, looked up): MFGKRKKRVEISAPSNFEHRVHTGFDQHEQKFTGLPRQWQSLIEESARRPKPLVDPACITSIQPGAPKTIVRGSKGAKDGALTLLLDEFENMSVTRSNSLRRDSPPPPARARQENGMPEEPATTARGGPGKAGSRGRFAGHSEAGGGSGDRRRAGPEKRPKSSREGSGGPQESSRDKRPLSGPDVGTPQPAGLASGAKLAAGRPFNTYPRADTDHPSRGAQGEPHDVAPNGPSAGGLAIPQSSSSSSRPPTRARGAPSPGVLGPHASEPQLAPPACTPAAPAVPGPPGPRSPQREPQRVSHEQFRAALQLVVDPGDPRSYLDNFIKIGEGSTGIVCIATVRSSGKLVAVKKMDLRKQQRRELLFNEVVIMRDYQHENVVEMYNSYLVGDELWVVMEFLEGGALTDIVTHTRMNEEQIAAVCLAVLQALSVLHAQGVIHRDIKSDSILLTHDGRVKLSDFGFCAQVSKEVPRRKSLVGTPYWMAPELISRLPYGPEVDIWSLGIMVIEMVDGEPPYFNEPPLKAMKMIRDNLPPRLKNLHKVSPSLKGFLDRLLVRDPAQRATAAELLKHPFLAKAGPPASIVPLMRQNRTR
human Fibroblast Growth Factor Receptor 1 (FGFR1), FGFR1 (gene 2260), sequence (P11362 whole entry, looked up): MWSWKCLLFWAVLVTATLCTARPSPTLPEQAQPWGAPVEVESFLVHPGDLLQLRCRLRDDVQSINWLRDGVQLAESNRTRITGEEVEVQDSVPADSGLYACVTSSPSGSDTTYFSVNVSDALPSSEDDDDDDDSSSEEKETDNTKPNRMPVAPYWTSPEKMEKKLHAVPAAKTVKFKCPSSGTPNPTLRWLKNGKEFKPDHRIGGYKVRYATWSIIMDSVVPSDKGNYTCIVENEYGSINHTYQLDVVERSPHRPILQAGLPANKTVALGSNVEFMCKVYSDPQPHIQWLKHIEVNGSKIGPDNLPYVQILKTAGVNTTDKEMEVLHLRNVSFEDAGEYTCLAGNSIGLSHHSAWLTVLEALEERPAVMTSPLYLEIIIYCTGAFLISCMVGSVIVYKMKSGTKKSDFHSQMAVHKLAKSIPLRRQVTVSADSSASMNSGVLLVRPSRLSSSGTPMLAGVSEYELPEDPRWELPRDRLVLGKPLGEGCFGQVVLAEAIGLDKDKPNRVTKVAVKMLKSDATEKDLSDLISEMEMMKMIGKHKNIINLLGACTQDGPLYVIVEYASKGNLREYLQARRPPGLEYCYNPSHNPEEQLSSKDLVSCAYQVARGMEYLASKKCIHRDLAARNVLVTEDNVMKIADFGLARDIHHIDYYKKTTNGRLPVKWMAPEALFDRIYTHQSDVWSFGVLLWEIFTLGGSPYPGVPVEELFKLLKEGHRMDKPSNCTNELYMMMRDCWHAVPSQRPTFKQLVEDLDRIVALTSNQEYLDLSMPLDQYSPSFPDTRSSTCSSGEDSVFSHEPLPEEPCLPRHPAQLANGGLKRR
human Aurora Kinase A - serine/threonine-protein Kinase 6 (AurA), AURKA (gene 6790), sequence (O14965 whole entry, looked up): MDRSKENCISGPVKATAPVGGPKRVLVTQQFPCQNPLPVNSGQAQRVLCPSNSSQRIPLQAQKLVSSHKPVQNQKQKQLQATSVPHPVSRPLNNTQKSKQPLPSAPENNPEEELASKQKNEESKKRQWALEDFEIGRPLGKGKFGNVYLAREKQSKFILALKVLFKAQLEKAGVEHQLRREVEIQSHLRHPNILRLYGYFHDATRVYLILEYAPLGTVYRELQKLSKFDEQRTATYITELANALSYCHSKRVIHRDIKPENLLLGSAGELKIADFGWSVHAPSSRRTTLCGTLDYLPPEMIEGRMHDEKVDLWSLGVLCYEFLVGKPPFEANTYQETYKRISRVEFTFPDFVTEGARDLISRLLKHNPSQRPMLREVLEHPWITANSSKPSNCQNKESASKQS
human Protein Tyrosine Phosphatase Receptor Type C (PTPRC), PTPRC (gene 5788), sequence (P08575 whole entry, looked up): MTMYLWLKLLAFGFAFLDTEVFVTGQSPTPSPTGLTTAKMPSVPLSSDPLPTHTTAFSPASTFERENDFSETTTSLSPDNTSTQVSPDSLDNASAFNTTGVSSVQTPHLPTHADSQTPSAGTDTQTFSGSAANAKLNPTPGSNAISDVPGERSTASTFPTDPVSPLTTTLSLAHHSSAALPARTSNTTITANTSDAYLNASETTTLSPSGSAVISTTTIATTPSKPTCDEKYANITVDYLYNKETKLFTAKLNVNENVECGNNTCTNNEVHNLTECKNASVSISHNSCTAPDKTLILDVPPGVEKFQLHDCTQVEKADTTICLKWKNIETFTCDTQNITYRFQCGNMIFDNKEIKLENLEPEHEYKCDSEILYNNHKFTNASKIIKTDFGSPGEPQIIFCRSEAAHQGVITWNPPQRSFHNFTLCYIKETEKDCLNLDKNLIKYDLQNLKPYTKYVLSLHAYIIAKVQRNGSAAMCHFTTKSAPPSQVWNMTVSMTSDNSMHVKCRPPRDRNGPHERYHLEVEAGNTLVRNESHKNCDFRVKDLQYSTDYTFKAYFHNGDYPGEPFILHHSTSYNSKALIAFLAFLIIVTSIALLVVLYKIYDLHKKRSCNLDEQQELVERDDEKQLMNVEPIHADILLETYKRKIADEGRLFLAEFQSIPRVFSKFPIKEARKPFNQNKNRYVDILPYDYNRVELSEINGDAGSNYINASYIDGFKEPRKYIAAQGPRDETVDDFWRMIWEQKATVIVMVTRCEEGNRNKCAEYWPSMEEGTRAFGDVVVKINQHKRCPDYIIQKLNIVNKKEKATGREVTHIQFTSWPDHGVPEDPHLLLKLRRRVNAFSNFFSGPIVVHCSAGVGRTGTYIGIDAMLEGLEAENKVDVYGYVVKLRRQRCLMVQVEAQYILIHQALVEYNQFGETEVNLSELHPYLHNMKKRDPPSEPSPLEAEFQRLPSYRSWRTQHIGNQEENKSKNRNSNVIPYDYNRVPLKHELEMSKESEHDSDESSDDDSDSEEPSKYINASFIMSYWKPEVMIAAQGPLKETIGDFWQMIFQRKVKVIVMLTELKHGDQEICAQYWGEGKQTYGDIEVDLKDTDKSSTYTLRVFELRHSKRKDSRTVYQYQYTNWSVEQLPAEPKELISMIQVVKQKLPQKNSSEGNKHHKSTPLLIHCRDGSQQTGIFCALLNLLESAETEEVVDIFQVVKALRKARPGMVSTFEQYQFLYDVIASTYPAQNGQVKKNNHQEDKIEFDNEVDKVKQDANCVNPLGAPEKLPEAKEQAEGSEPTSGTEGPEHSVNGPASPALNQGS

As to `CC(=O)c1ccccc1`, the result in [1] was inactive.

For the compound `Cc1ccc(C(C)(C)C)c(O)c1`, the compound was classed as inactive in [1].

Consider `CCN(Cc1cccc(S(=O)(=O)O)c1)c1ccc(C(=C2C=CC(=[N+](CC)Cc3cccc(S(=O)(=O)O)c3)C=C2)c2ccccc2S(=O)(=O)[O-])cc1`, for which, in the assay with PPP2CA (gene 5515), the compound was called inactive.

As for `O=C(OCCCCCOC(=O)c1ccccc1)c1ccccc1`, the compound was classed as inactive (in the assay with PPP2CA (gene 5515); in assay [2]).

As for `Cc1oc(-c2ccccc2)nc1CCOc1cccc2c1ccn2CCC(=O)O`, the call in assay [2] and in assay [3] was inactive.

Take `CC=Cc1ccc(O)c(OC)c1`: the compound was classed as inactive in [4].

Take `C[C@@H](Oc1ccc(CNC(=O)c2cccnc2Oc2ccc3c(c2)OCO3)c(F)c1)C(=O)O`: the call in [5] and in assay [3] was inactive.

By AC50 is commonly meant the midpoint of the concentration-response curve, whichever way the signal moves. Consider `O=Cc1ccccc1C=O`, for which the compound was classed as inactive in assay [1], in [6], in assay [8], in assay [3] and in assay [9]. The AC50 in [7] was 17.7 µM (active).

In the case of `CCCCc1oc2ccccc2c1C(=O)c1cc(I)c(OCCN(CC)CC)c(I)c1`, the call in assay [1], in [6] and in [11] was inactive. For the same compound, the AC50 in assay [10] was 18.9 µM (active).

Take `Oc1ccc2ccccc2c1`: the AC50 was 36.6 µM (active) in [4], 12.9 µM (active) in [8], 14.4 µM (active) in [12] and 10.2 µM (active) in [10].

Turning to `COc1cc(S(=O)(=O)O)c(C)cc1N=Nc1c(O)ccc2cc(S(=O)(=O)O)ccc12`, the AC50 was 6.73 µM (active) in [5] and 16.8 µM (active) in assay [13].

As for `CC[C@@H]1C[C@H](N(Cc2cc(C(F)(F)F)cc(C(F)(F)F)c2)C(C)=O)c2cc(C(F)(F)F)ccc2N1C(=O)OC(C)C`, the call in assay [5] and in assay [3] was inactive.

Turning to `COc1ccc2sc(C(=O)Nc3nnn[nH]3)c(OC(C)C)c2c1`, the AC50 in [4] is 9.98 µM (active). The result in [14], in assay [15], in [6] and in [16] was inactive.

Consider `O=C(Nc1ccc(Cl)cc1)Nc1ccc(Cl)c(Cl)c1`, for which the outcome in [1] was inactive.

For `Cc1nc(-c2ccccn2)ncc1C(=O)Nn1cc(C)c2cc(F)ccc21`, the call in assay [4], in assay [1], in [14], in assay [17], in assay [18] and in assay [6] was inactive. Besides, the result (in the assay with PPP2CA (gene 5515); in [19]; in assay [16]) was inactive.

For `Cc1ccc(Cl)cc1`, the outcome in assay [1] was inactive.

`Clc1nc(Cl)c(Cl)c(Cl)c1Cl`: the result in assay [1], in assay [20], in assay [14], in assay [9] and in assay [21] was inactive.

For `CC(C)COC(=O)CCCCC(=O)OCC(C)C`, the compound was classed as inactive in assay [5] and in assay [3].

Turning to `CC(C)c1cccc(C(C)C)c1`, the compound was classed as inactive in assay [1], in assay [7] and in [3].

These data come from PubChem BioAssay (EPA / NIEHS).
